Nrf2 inh: blocks Nrf2 signaling; A549 ARE-Fluc reporter, luciferase luminescence, 18-24 h; AID 504444; 360,000 tested, 2.1% active; Potency, µM (highest dose often 46 µM), inactives show at the top dose activity change, negative = inhibition, most hits filed as inhibitors; also: % is scaled to controls: 0 for no effect and ±100 for the full control effect; nearly all actives have a fitted effect of over 60% in size
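A549 ARE_Fluc cells (5000/well, 5% FBS OPTI-MEM) pre-incubated 2 h, then treated with compounds 18-24 h at 37C/5% CO2 in concentration-response. CellTiter-Fluor viability read first; BugLite luciferase luminescence after 15 min at room temperature gives Nrf2 activity.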
TGFb inhibitor: blocks TGF-b signaling; AID 588855; HepG2 CAGA-GFP TGF-b/SMAD3 reporter, GFP fluorescence, 18 h; TGF-beta stimulated, 500 pg/mL final; 410,000 tested, 1.2% active; Potency, µM (top dose mostly 46.1 µM), inactives show at the highest dose activity, negative = inhibition, hits mostly inhibitors; also: % is scaled to controls: 0 for no effect and ±100 for the full control effect; nearly all actives have a fitted effect of over 65% in size
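TGF-beta reporter screen: HEPG2 CAGA-GFP, 1% FBS, 500 pg/mL TGF-beta final, 18 h; per-cell GFP summed per well; curves fitted and categorized by class.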
A549 tox: kills or reduces viability of A549 cells in Nrf2 counter-screen | A549 ARE-Fluc cells, CellTiter-Fluor viability, 18-24 h | Potency, µM (doses to about 46 µM), inactives show at the highest dose activity change, negative = cytotoxicity, most hits filed as inhibitors | 390,000 tested, 0.16% active; also: % is scaled to controls: 0 for no effect and ±100 for the full control effect
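A549 ARE-Fluc cells in 5% FBS OPTI-MEM, 5000 cells/well, rested 2 h then exposed to compounds in concentration-response for 18-24 h at 37 °C. Viability by CellTiter-Fluor fluorescence (Ex 405/Em 525) after 30 min; luciferase luminescence (BugLite, 15 min, RT) read afterwards.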
HepG2 tox: kills HepG2 cells in TGF-b inhibitor counter-screen. HepG2 CAGA-GFP viability, ATP luminescence, 18 h. Potency, µM (top dose mostly 46.1 µM), inactives show top-dose activity change, negative = cytotoxicity, most hits filed as cytotoxic. 410,000 tested, 0.76% active
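HepG2 CAGA-GFP cells (1000/well, DMEM with 1% FBS) received compound, then TGF-beta at 500 pg/mL final, and were incubated 18 hours at 37 degrees C. Viability was read by CellTiter-Glo luminescence. Media-only wells were set as complete cell-killing and DMSO as no toxicity.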
ATXN2 expr inh: reduces ATXN2 reporter expression in HEK-293 cells | Potency, µM (series often up to 57 µM), inactives show at the top dose activity change, negative = inhibition, usual class: inhibitors | HEK-293 ATXN2-luciferase reporter, luminescence, 24 h | 360,000 tested, 0.72% active | AID 1745845; also: % is scaled to controls: 0 for no effect and ±100 for the full control effect; nearly all actives have a fitted effect of over 55% in size
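ATXN2-luciferase reporter cells (luciferase flanked by upstream and downstream ATXN2 gene portions) were treated 24 h at 37 °C with compounds at up to 57 uM. SteadyGlo luminescence gave expression; GF-AFC fluorescence gave viability.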
S2 tox: cell viability loss in ATXN counter-screen; 400,000 tested, 0.49% active; Potency, µM (doses to about 56.7 µM), hits mostly cytotoxic; AID 651635; S2 cells (HEK-293 line with an ATXN2-luciferase reporter) viability, CellTiter-Fluor protease fluorescence, 24 h; also: nearly all actives have a fitted effect of over 40% in size
The depositor's hits bear a star; i = inactive; ? = inconclusive; / = not tested or not shown; ! = a repeat was not active; [ ] = dose if it differs, or a comment. Hits are enriched below; roughly 3.8% of the tested compounds scored in any of these assays. Calls follow the shape of the dose curve; as a rule, active = well fitted curve in the direction sought with a large enough effect; inconclusive = small, poorly fitted or top-dose-only effect, or another doubt; inactive = no such curve, though single readings can be large; an effect the other way counts as inactive or inconclusive. Potency is read from the fitted curve at half-maximal effect.

SMILES	Nrf2 inh	TGFb inhibitor	A549 tox	HepG2 tox	ATXN2 expr inh	S2 tox
Cc1ccc(Nc2nc(=O)c3cccnc3s2)c(Br)c1	?	-8%	0%	-18%	168%	i
CC1CCCC(NC(=O)COC(=O)c2ccc([N+](=O)[O-])o2)C1C (stereo unspecified)	0%	-25%	0%	3.2µM*	-18%	i
CCC(=O)N1CCc2cc(S(=O)(=O)CCC(=O)Nc3ccc(OC(F)(F)F)cc3)ccc21	?	11µM*	3%	-18%	-22%	i
COc1ccc(CCNC(=O)CN2C(=O)NC(Cc3c[nH]c4ccccc34)C2=O)cc1 (stereo unspecified)	-5%	7%	-1%	3%	-26%	?
Cn1ncc2c(N3CCN(c4ccc(Cl)c(Cl)c4)CC3)ncnc21	?	?	1%	-7%	0.95µM*	i
COc1ccc(NC(=O)c2ccc(Br)o2)cc1	?	?	-4%	-26%	51%	i
c1ccc(Nc2nc3ccccc3o2)cc1	?	-6%	-2%	-2%	45%	i
N=c1c2ccccc2nc2n1CCCCC2	/	2%	/	-1%	/	i
COc1cc2c(cc1OC)CN(C(=S)Nc1cccc(Cl)c1C)CC2	18µM*	-18%	-9%	-17%	-36%	i
COc1ccc(C(N)c2csc(Nc3ncccn3)n2)cc1 (stereo unspecified)	/	2%	/	-7%	-29%	i
Nc1ccc2c(c1)CN1C(=O)c3ccccc3C1=N2	/	/	/	/	13µM*	?
C=CCn1nc([N+](=O)[O-])nc1Sc1cccc2cccnc12	?	3.2µM*	-19%	5.6µM*	22µM*	/
COc1ccc(-c2nc3ccc(C)cn3c2NCc2ccccc2)cc1SC1CCCCC1	?	20µM*	?	-81%	-9%	16µM*
CN(c1ccc(F)cc1)S(=O)(=O)c1ccc(Cl)c(C(=O)Nc2ccncc2)c1	18µM*	?	-8%	-19%	-16%	?
NC(=O)CC(NC(=O)Cc1ccc(Br)cc1)c1ccc(NC2CCCCCC2)c([N+](=O)[O-])c1 (stereo unspecified)	23µM*	0%	?	-5%	?	?
Cc1cccc(C(=O)NC2CCN(CC(=O)NCc3ccccc3F)CC2)c1	-23%	2%	-17%	-2%	2%	i
COc1ccc(S(=O)(=O)Nc2cc(SCC(=O)O)c(O)c3ccccc23)cc1	-1%	11µM*	-10%	-107%	/	?
CC1C(=O)N(Cc2cn(CCC3OCCO3)nn2)CCS(=O)(=O)N1Cc1ccc(-c2ccc(Cl)cc2)cc1 (stereo unspecified)	/	?	/	-24%	?	32µM*
Cc1ccccc1C(=O)OCc1cc(=O)n2nc(C3CCCCC3)sc2n1	?	-9%	-1%	3%	4%	i
CN(C)c1ccc(/C=C2\C=Nc3ccccc32)cc1	/	?	/	-40%	/	/
CC(C)OCCCNC(=O)c1ccc2c(c1)NC(=O)c1ccccc1S2	21µM*	?	0%	-28%	-6%	i
O=C1c2cc(F)ccc2-n2c1nc1ccccc1c2=O	6.5µM*	?	12µM*	1.1µM*	?	i
CC1CC(C)CN(C(=O)C(C)N2CCN(S(=O)(=O)c3ccc(C(F)(F)F)cc3)CC2)C1 (stereo unspecified)	18µM*	?	?	-11%	/	?
O=C(Cc1c(Cl)cccc1Cl)OCc1ccccn1	1%	-11%	7%	-40%	36%	i
COc1cc(Cl)c(C)cc1NC(=O)CC(c1ccc(F)cc1)N1Cc2ccccc2C1=O (stereo unspecified)	?	-12%	4%	-19%	/	/
SMILES	Nrf2 inh	TGFb inhibitor	A549 tox	HepG2 tox	ATXN2 expr inh	S2 tox
CCCCN1/C(=C/c2cccc[n+]2C)Sc2cc(NC(C)=O)ccc21	0%	-4%	-2%	-17%	/	i
CCCn1c(SCc2nc(-c3cc(OC)ccc3OC)no2)nnc1-c1ccc(Cl)cc1	-13%	?	?	-20%	0%	?
CCCCNc1c(-c2ccc(SC3CCCCC3)c(OC)c2)nc2ccc(C)cn12	?	?	?	8.9µM*	?	?
COc1ccc(CNCCC(c2ccc3c(c2)OCO3)c2ccccc2OC)cc1 (stereo unspecified)	-12%	?	-3%	10µM*	?	/
Cc1ccnc(NC(=O)c2cc3ccccc3o2)c1	?	0%	1%	-44%	?	i
CC(C)N1C(=O)C(=O)N(CC(=O)N2c3ccccc3CC2C)C1=O (stereo unspecified)	/	1%	/	2%	/	i
COc1cccc(C(=O)/C=C/c2ccc(OCC#N)c(OC)c2)c1	?	?	-21%	-42%	?	/
CC1CN(CC(O)COc2ccc(C#N)cc2)CCN1CC(O)COc1ccc(C#N)cc1 (stereo unspecified)	?	1%	-8%	5%	-6%	i
CNC(=O)c1cnc2sc(N3CCC(C)CC3)nn2c1=O	?	-7%	-3%	3%	31%	i
CC(=O)O[C@@H]1CC2C3CCc4cc(OC(=O)c5ccccc5)ccc4C3CCC2(C)[C@H]1OC(C)=O (stereo partly specified)	/	/	/	/	8%	i
COc1cc(C)ccc1S(=O)(=O)NC(=O)C1(C)CCN1C(=O)Cc1ccc(C(C)(C)C)cc1 (stereo unspecified)	/	7%	/	4%	0%	i
OCc1ccccc1OCCCOc1cccc2cccnc12	6%	0%	-9%	-16%	42%	i
CCOc1cc2c3c(c1)C1(OCCO1)C(=O)N3C(C)(C)CC2C (stereo unspecified)	/	13%	-1%	0%	-3%	i
O=C(c1ccccc1)c1c2c(cc3sc4ccccc4[n+]13)-c1cccc3cccc-2c13	21µM*	94%	16µM*	-42%	?	10µM*
Cc1ccccc1OCC(=O)N/N=C/c1cn(Cc2ccccc2)c2ccccc12	-8%	8.9µM*	-1%	-31%	-23%	i
S=c1[nH]c2ccc(Cc3ccc4[nH]c(=S)[nH]c4c3)cc2[nH]1	9%	-11%	-1%	-10%	10%	i
Cc1cc(Cl)ccc1OCC(=O)NCC(c1cccs1)N1CCOCC1 (stereo unspecified)	18µM*	-8%	-5%	6%	-24%	i
O=C(N/N=C/c1cccc(Oc2ccccc2)c1)c1cccc(Br)c1	18µM*	?	0%[1.84 µM]	-18%	2%	i
